Assay outcomes (PubChem BioAssay)
Rtt109 Vps75 – blocks Candida albicans Rtt109/Vps75 acetyltransferase activity; inhibition, % at 34.9 µM; 330,000 compounds, 0.16% hits; purified Rtt109/Vps75, ThioGlo CoA-SH fluorescence, 4 h; Q5AAJ8;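 active = inhibition of at least 50% in every replicate; inconclusive = best replicate reaches 50% inhibition but some replicates fall short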
Target sequence (Q5AAJ8 whole entry, looked up): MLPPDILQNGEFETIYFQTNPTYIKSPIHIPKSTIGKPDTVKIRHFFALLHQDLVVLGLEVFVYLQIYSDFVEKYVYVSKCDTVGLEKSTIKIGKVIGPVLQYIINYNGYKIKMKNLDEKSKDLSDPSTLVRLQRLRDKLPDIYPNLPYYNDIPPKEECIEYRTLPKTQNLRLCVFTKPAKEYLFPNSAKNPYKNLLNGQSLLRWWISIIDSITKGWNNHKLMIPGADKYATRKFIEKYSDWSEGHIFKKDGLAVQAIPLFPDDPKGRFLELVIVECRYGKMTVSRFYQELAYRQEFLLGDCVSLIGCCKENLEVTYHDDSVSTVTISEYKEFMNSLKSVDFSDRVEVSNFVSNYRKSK
TPT1 inhibitor – blocks Candida albicans tRNA 2'-phosphotransferase. 300,000 compounds, 0.81% hits. inhibition, % at 5 µM. recombinant caTPT1, FP RNA substrate dephosphorylation;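 active = inhibition above the mean of all tested compounds plus 3 SD, set per screening campaign, cut at about 24% in these data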;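 also: plate controls were DMSO alone for no effect and ferristatin control at 100 nM for full effect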
PHOSPHO1 block – inhibitors of human PHOSPHO1 phosphatase; Q8TCT1; inhibition, % at 13.3 µM; recombinant PHOSPHO1, absorbance phosphatase assay; 290,000 compounds, 1.1% hits; AID 1565; in the data active = inhibition above about 60%
Target sequence (Q8TCT1 whole entry, looked up): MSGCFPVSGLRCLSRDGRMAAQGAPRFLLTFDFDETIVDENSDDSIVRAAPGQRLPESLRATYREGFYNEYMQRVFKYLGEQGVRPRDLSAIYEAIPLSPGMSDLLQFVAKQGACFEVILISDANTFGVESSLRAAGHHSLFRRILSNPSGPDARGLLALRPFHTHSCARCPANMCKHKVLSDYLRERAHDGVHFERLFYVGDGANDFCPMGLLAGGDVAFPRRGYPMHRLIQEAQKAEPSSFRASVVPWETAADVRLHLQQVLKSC
Platelet DG rel – modulates dense granule release in human platelets. human platelet-rich plasma, SFLLRN dense granule ATP release, luminescence. inhibition, %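 (compounds screened at 7.5 µM in platelet-rich plasma)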. 300,000 compounds, 0.22% hits;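 active = mean replicate score, as percent of positive control, at or above 50; inconclusive = mean below 50 but at least one replicate at or above 50; inactive = mean and every replicate below 50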
WT yeast gro inh – growth inhibition of WT yeast, mitochondrial fusion screen. 190,000 compounds, 2.1% hits. AID 1362. inhibition, % at 10 µM. mitochondrial fusion phenotypic screen, WT strain; in the data active = inhibition above about 58%; tested in S. cerevisiae
SKKanGAS inh – inhibitors of SKKanGAS S. pyogenes growth in kanamycin (SK-promoter or general growth effect) | BacTiter-Glo, 6 h | inhibition, % at 7.5 µM | 300,000 compounds, 1.3% hits | AID 1662;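 active = mean replicate score, as percent of positive control median, at least 50; inconclusive = mean below 50 but one replicate at or above 50; inactive = mean and every replicate below 50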;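 also: strain carries kanamycin resistance gene driven by streptokinase promoter and grows in 40 µg/ml kanamycin; loss of luminescence reflects streptokinase promoter inhibition or plain growth inhibition; 0% = median of DMSO wells and 100% = positive control at its reference dose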
Numbers without * were called inactive; ? = inconclusive; · = no result shown; + = active, no number. This is a sample that favours compounds with a hit; in the whole collection about 3.9% have one here.

SMILES | Rtt109 Vps75 | TPT1 inhibitor | PHOSPHO1 block | Platelet DG rel | WT yeast gro inh | SKKanGAS inh
COc1ccc(Cc2nn3c(Cn4nnc5ccccc54)nnc3s2)cc1 | 7 | 0 | 69* | 9 | 0 | -3
CC1C(=O)C(C)C(c2ccccc2)N(N=O)C1c1ccccc1 (centres undefined) | 5 | · | · | · | · | ·
Cc1[nH]n(C(C)(C)C)c(=O)c1Sc1ccc(Cl)cc1 | · | -2 | 74* | 2 | 61* | -3
Cc1ccc(-c2nc(-c3ccncc3)no2)cc1 | -14 | · | · | 5 | · | -5
Cc1ccc(NC(=O)c2cc(-c3cccs3)nc3ccccc23)nc1 | -9 | 1 | -2 | 3 | · | 0
O=S(=O)(c1ccccc1)c1nc(NC2CC2)sc1Cl | -2 | -1 | 12 | 13 | -5 | 5
O=C(NC12CC3CC(CC(C3)C1)C2)c1ccc(-c2cccc(Cl)c2)o1 | 4 | -3 | -4 | -4 | 66* | 9
Oc1c(I)cc(Cl)c2cccnc12 | 6 | -2 | 1 | 2 | 57 | 100*
CCCCC(=O)NNC(=S)NC(=O)c1cccc([N+](=O)[O-])c1 | -1 | -3 | 94* | 17 | -16 | -2
CCOc1ccc(/C=N/NC(=O)Cc2csc(Nc3cccc(C(F)(F)F)c3)n2)cc1 | -9 | -8 | 21 | 5 | 52 | 80*
CC(C)Sc1nc2sc(-c3ccccc3)cc2c(=O)n1N | -6 | -3 | 32 | · | 46 | ·
COc1ccc(S(=O)(=O)Nc2ccccc2C(=O)N2CCOCC2)cc1C | -19 | 1 | -12 | -21 | · | 2
Cc1onc(-c2c(F)cccc2Cl)c1C(=O)NCc1ccc2c(c1)OCO2 | 1 | -1 | 41 | -11 | · | 59*
CCCc1cc(=O)[nH]c(SCC(=O)N2CCCC2=O)n1 | -5 | 1 | · | -10 | · | 6
O=C(CN1c2ccccc2Sc2ccccc21)NNC(=O)Nc1cccc(Cl)c1 | -2 | -3 | -2 | 3 | · | 50*
O=c1[nH]c(=O)n(C2CCCCCC2)c(O)c1C=NCc1ccc(F)cc1 | 1 | -3 | 4 | -5 | 17 | -2
CCOC(=O)CSc1n[nH]c(NC(=O)c2cccc(C)c2)n1 | -8 | 0 | 60* | 0 | -5 | 0
COc1cc(C)c(Cc2cnc(N)nc2N)cc1OC | · | -4 | 48 | -7 | -7 | 52*
CC(C)(C)NC(=S)NNC(=O)[C@H]1C[C@@H]1c1ccccc1 | 0 | -1 | 18 | -5 | · | 0
CN1CCN(c2nc(NCc3ccco3)nc(N)c2[N+](=O)[O-])CC1 | 4 | -2 | 60* | -3 | · | 4
O=C1OC=NC1=Cc1ccccc1 | -14 | · | · | · | · | ·
COc1cc(NC(=O)c2cc(-c3ccccc3)on2)cc(OC)c1OC | 0 | -1 | 29 | 1 | · | -8
O=C(NC1CCN(C(=S)NCc2ccco2)CC1)NC12CC3CC(CC(C3)C1)C2 | 3 | 1 | 89* | -4 | -9 | 8
COCCCNC(=S)N1CCCN(c2nc3c(C)c(C)ccc3cc2C#N)CC1 | 4 | 0 | -6 | -5 | 69* | 2
Cc1ccc(S(=O)(=O)NC2CC(C)(C)N(O)C(C)(C)C2)cc1 | 0 | · | · | · | · | ·
SMILES | Rtt109 Vps75 | TPT1 inhibitor | PHOSPHO1 block | Platelet DG rel | WT yeast gro inh | SKKanGAS inh
O=C(N/N=C/c1cc([N+](=O)[O-])ccc1O)c1cccc(N2CCCC2=O)c1 | -1 | -3 | 19 | 4 | · | 55*
FC(F)(F)c1cc(-c2ccco2)nc(NCc2ccccc2)n1 | 8 | 4 | 48 | -2 | 41 | 5
O=C(/C=C/c1ccc(F)cc1)NC(=S)NNC(=O)[C@H]1C[C@@H]1c1ccccc1 | 3 | 1 | -12 | 0 | · | 85*
CC(=O)c1cnc(Nc2cccc(Cl)c2Cl)s1 | -5 | 0 | 41 | -5 | -2 | -2
COc1ccc(C)cc1S(=O)(=O)Nc1ccc(F)cc1 | 30 | 1 | -18 | 5 | 62* | -1
CC1(C)N=C(N)N=C(N)N1c1ccc(F)cc1F | -2 | -7 | 18 | -8 | -21 | -11
O=C(O)CCn1cc(/C=C\C(=O)c2ccc(Cl)cc2)c(-c2cccc(Br)c2)n1 | 30 | 1 | -1 | 12 | -12 | 79*
CCCN(CCC)CCNC(=O)C1(O)c2ccccc2NC(=O)N1c1cccc(OC)c1 (centres undefined) | -2 | -4 | 24 | -2 | · | 3
CCO[C@@H]1OC(C(=O)Nc2ccccc2)=C[C@H](c2ccc(C(F)(F)F)cc2)[C@H]1CCCO | 2 | -2 | 0 | -5 | -13 | 32
O=C(COc1cccc2ccccc12)Nc1nc2ccccc2[nH]1 | 6 | 1 | 7 | · | 67* | ·
COc1ccc2c(c1)c(CC(=O)NCc1cc([N+](=O)[O-])ccc1O)c(C)n2C(=O)c1ccc(Cl)cc1 | 5 | -1 | 33 | -5 | · | 51*
COc1ccccc1NC(=S)NCc1ccco1 | 10 | 3 | 62* | -1 | 15 | -4
O=C(N/N=C/c1cc([N+](=O)[O-])ccc1O)c1ccncc1 | 0 | -1 | 12 | 3 | · | 92*
CC(NC(=O)c1ccccc1)c1nnc(SCC(=O)NC2CCCC2)n1C (centres undefined) | -5 | -4 | 4 | -2 | · | 0
CC(C)N(Cc1nc(-c2ccccc2)no1)C(=O)C(C)(C)C | 5 | -4 | 7 | 7 | -2 | -4
N#CC(C#N)=c1ccc2c(c1)N1C3=C(CCCC3)CC3CCCCC31N=2 (centres undefined) | 5 | -3 | 7 | -1 | 73* | 12
Cc1ccc(CN(C(=O)c2ccccc2C)C2CCS(=O)(=O)C2)o1 (centres undefined) | 72* | -2 | · | -3 | · | -3
CN(c1ccccc1)S(=O)(=O)c1ccc(NC(=O)c2ccccc2)cc1 | 21 | -2 | 7 | -8 | -2 | -7
C[C@H](CO)N1C[C@H](C)[C@@H](CN(C)S(=O)(=O)c2ccccc2)Oc2ccc(NC(=O)NC3CCCCC3)cc2C1=O | -1 | · | · | · | · | ·
COc1ccc(NC(=O)COc2ccc(/C=C/c3cc[n+](C)cc3)cc2OC)cc1 | -121 | 3 | 13 | -13 | · | 3
Cc1ccc(C)c(-c2nnc(NC(=O)COc3ccccc3)o2)c1 | 6 | 1 | · | -22 | · | 105*
COc1cc2ccccc2cc1C(=O)N/N=C/c1ccc2c(c1)OCO2 | -8 | · | 61* | -8 | · | 5
COc1cccc(C2CC(c3cccs3)=NN2C(=O)CSC2=NN3CCCC(=O)N=C3S2)c1OC (centres undefined) | 13 | 6 | 18 | 4 | -6 | 3
COc1cccc(NC(=O)N(Cc2ccco2)C(C)c2cccs2)c1 (centres undefined) | -6 | -1 | 4 | 0 | -18 | 4
CCOc1cc(/C=C2/SC(=S)NC2=O)ccc1OC(=O)c1ccco1 | 7 | 5 | 4 | 0 | 79* | 8
